Where “and” joins values, the source holds several entries; their conditions need not be identical. Equal entries are not always repeated. Inconclusive results are not listed. Calls of active or inactive are those of the source. Unless noted, no rule for the calls is given here.
Key:
[1] = qHTS assay for cell viability of HEK293 cells (AID 743288; active = well fitted cell-killing curve with a large enough effect; also: % is scaled to controls: 0 for no effect and ±100 for the full control effect; nearly all actives have a fitted effect of over 50% in size); conditions: ATP luminescence (CellTiter-Glo), 18 h, stronger effect = lower value
Outline: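 The Tox21 protocol used parental HEK293 cells treated for 18 h at 37 C with compounds delivered by pintool; ATP-coupled luminescence after 30 min at room temperature gave viability.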

[2] = qHTS assay for cell viability of the p53RE-bla HCT-116 cell line (AID 743292; active = well fitted cell-killing curve with a large enough effect; also: % is scaled to controls: 0 for no effect and ±100 for the full control effect; nearly all actives have a fitted effect of over 55% in size); conditions: p53RE-bla HCT-116 viability, ATP luminescence, 16 h; series mostly up to 95 µM
Outline: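 CellSensor p53RE-bla HCT-116 cells, 4,000/well, preincubated 5 h at 37 C, then exposed to compounds in DMSO for 16 h at 37 C. Viability read as CellTiter-Glo luminescence (intracellular ATP) after 30 min at room temperature.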

[3] = target: Nuclear receptor subfamily 1 group I member 2 (Rattus norvegicus) (UniProt Q9R1A7); assay: qHTS assay for small molecule activators of the rat pregnane X receptor (rPXR) signaling pathway (AID 651751); conditions: rPXR reporter cells, luciferase (One-Glo), 24 h; also: 0% is about no effect
[4] = qHTS assay for small molecule activators of the human pregnane X receptor (PXR) signaling pathway (AID 720659); conditions: DPX-2 HepG2 CYP3A4-luciferase, 24 h; series mostly up to 92.3 µM; also: 0% is about no effect

Chain of Nuclear receptor subfamily 1 group I member 2 (Rattus norvegicus) (Q9R1A7 whole entry, looked up): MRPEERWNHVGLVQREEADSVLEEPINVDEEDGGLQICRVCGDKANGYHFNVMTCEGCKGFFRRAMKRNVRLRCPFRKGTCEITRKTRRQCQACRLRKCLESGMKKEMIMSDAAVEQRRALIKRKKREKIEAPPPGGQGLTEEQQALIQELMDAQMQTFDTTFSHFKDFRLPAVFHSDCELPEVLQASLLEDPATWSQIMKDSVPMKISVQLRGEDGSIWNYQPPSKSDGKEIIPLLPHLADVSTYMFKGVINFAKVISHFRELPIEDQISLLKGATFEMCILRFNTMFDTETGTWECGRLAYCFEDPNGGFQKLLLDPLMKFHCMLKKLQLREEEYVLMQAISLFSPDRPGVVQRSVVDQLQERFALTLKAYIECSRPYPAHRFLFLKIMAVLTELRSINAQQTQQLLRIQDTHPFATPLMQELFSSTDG

CCCCCCCCC/C=C/CC1CC(=O)OC1=O (centres undefined)
inactive: max response [1] 0.292% | Potency [2] | max response [3] -1.93% | outcome [4]

O=C(Cl)c1c(Cl)cccc1Cl
inactive: max response [1] 0.0079% | Potency [2] | max response [3] -2.88% | outcome [4]

O=C(O)c1cccc([N+](=O)[O-])c1
inactive: max response [1] 4.89% and -8.68% | Potency [2] | max response [3] -0.759% and -3.01% | outcome [4]

FC(F)(F)c1ccccc1Cl
inactive: max response [1] 10.1% | Potency [2] | max response [3] -1.61% | outcome [4]

Cc1cccc([N+](=O)[O-])c1C(=O)O
inactive: max response [1] -0.404% | Potency [2] | max response [3] 12.6% | outcome [4]

Cc1ccccc1C#N
inactive: max response [1] -0.799% | Potency [2] | max response [3] -0.838% | outcome [4]

CC(=C/C=C/C(C)=C/C=C/C=C(C)/C=C/C=C(C)/C=C/C(=O)O)/C=C/C(=O)O
inactive: max response [1] -2.36% | Potency [2] | max response [3] 9.17% | outcome [4]

C=CCOC(=O)COCCC(C)C
inactive: max response [1] -0.0294% | Potency [2] | max response [3] -3.06% | outcome [4]

ICCc1ccccc1
inactive: max response [1] -14.1% | Potency [2] | max response [3] -1.67% | outcome [4]

Cc1ccccc1Br
inactive: max response [1] -0.991% | Potency [2] | max response [3] -1.24% | outcome [4]

Cc1cccc(C(=O)O)c1
inactive: max response [1] 2.24% | Potency [2] | max response [3] -5.92% | outcome [4]

O=P(O)(OCc1ccccc1)OCc1ccccc1
inactive: max response [1] -11.9% | Potency [2] | max response [3] 3.16% | outcome [4]

Cc1ccc(C)cc1
inactive: max response [1] -11.4% | Potency [2] | max response [3] 0.288% | outcome [4]

CC(C)C=O
inactive: max response [1] -10.3% | Potency [2] | max response [3] 1.58% | outcome [4]

C=C(C)OC(C)=O
inactive: max response [1] -0.625% | Potency [2] | max response [3] -1.49% | outcome [4]

CN(C)CCCNCCCN
inactive: max response [1] -0.667% | Potency [2] | max response [3] -0.438% | outcome [4]

O=C(O)c1ccc(Cl)cc1Cl
inactive: max response [1] 4.16% | Potency [2] | max response [3] 4.22% | outcome [4]

O=C(Cl)c1ccccc1[N+](=O)[O-]
inactive: max response [1] -5.53% | Potency [2] | max response [3] 1.88% | outcome [4]

C/C=C(/C)C#N
inactive: max response [1] 0.0053% | Potency [2] | max response [3] 8.65% | outcome [4]

Cc1ccc(Cl)cc1N
inactive: max response [1] 3.66% | Potency [2] | max response [3] 0.767% | outcome [4]

C=C(C)C(=O)OCC(C)O (centres undefined)
inactive: max response [1] -4.55% | Potency [2] | max response [3] -4.2% | outcome [4]

CC(C)CO
inactive: max response [1] 4.23% | Potency [2] | max response [3] 1.55% | outcome [4]

COC(=O)CS
inactive: max response [1] 3.47% | Potency [2] | max response [3] -1.83% | outcome [4]

Oc1cccc(Nc2ccccc2)c1
inactive: max response [1] 2.73% | Potency [2] | max response [3] 5.07% | outcome [4]

CNC(=O)c1ccccc1
inactive: max response [1] 8.06% | Potency [2] | max response [3] -4.07% | outcome [4]

Cc1ccccc1C=O
inactive: max response [1] 5.96% | Potency [2] | max response [3] 1.66% | outcome [4]

C=C(C)C(=O)OC
inactive: max response [1] 0.0882% | Potency [2] | max response [3] 2.17% | outcome [4]

CC/C(C)=N/O
inactive: max response [1] 6.15% | Potency [2] | max response [3] 5.17% | outcome [4]

Cc1ccc(C)o1
inactive: max response [1] -6.28% | Potency [2] | max response [3] -1.6% | outcome [4]

CCOCCO
inactive: max response [1] -0.409% | Potency [2] | max response [3] -4.11% | outcome [4]

O=C(O)c1ccccc1[N+](=O)[O-]
inactive: max response [1] 3.94% | Potency [2] | max response [3] 0.256% | outcome [4]

NC(=S)NNC(N)=S
inactive: max response [1] -2.43% and -16.6% | Potency [2] | max response [3] -3.78% and 5.23% | outcome [4]

c1ccc2c(c1)Oc1ccccc1S2
inactive: max response [1] 0.655% | Potency [2] | max response [3] -3.68% | outcome [4]

O=C(O)c1ccccc1Cl
inactive: max response [1] -4.79% | Potency [2] | max response [3] 1.04% | outcome [4]

CC1CCC2CC1C2(C)C (centres undefined)
inactive: max response [1] -8.03% | Potency [2] | max response [3] -2.72% | outcome [4]

Clc1ccc(Cl)c(Cl)c1Cl
inactive: max response [1] 5.4% and -1.16% | Potency [2] | max response [3] -5.98% and -1.32% | outcome [4]

From PubChem BioAssay (NCATS)
